The campaign covered roughly 5,500 compounds. About 2,000 (36%) were called active. Roughly 18% stayed inconclusive and do not appear here. Cut-off read from the data, not from the text of the source: active = normalized growth mostly below about 0.91 (no sharp cut-off); inconclusive = no clear call, values can overlap the other calls; inactive = mostly above about 0.92. Some of the results follow.
Assay: chemical genetic growth profiling, strain panel (AID 1159580);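 note: tested at 20 µM; growth read once vehicle control cultures reached saturation at 30 °C; 1 = growth at the plate median or of vehicle wells; lower values mean less growth of the strain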
Conditions: growth OD

Measured: normalized growth

CC(C)N1C(=O)c2ccccc2NS1(=O)=O
inactive: S. cerevisiae deletion strains, locus YKL009W, strain mrt4, hits give low values 1.01 | S. cerevisiae deletion strains, locus YKL068W, hits give low values 0.994 | S. cerevisiae deletion strains, locus YKL085W, strain MDH1 (second series), hits give low values 0.997 | S. cerevisiae deletion strains, locus YKL085W, strain MDH1, hits give low values 0.997 | S. cerevisiae deletion strains, locus YKL160W, strain elf1, hits give low values 0.974 | S. cerevisiae deletion strains, locus YKL190W, strain CNB1, hits give low values 0.998 | S. cerevisiae deletion strains, locus YKR001C, strain vps1, hits give low values 1.01 | S. cerevisiae deletion strains, locus YKR026C, strain gcn3, hits give low values 0.972 | S. cerevisiae deletion strains, locus YKR091W, strain srl3, hits give low values 0.958 | S. cerevisiae deletion strains, locus YLL001W, strain dnm1, hits give low values 0.937 | S. cerevisiae deletion strains, locus YLL026W, hits give low values 0.971 | S. cerevisiae deletion strains, locus YLL041C, strain sdh2, hits give low values 0.958 | S. cerevisiae deletion strains, locus YLR027C, strain aat2, hits give low values 0.964 | S. cerevisiae deletion strains, locus YLR039C, strain RIC1, hits give low values 1.03 | S. cerevisiae deletion strains, locus YLR058C, strain SHM2, hits give low values 1 | S. cerevisiae deletion strains, locus YLR102C, strain apc9, hits give low values 1 | S. cerevisiae deletion strains, locus YLR113W, strain HOG1, hits give low values 0.964 | S. cerevisiae deletion strains, locus YLR221C, strain rsa3, hits give low values 0.994 | S. cerevisiae deletion strains, locus YLR258W, strain gsy2, hits give low values 0.98 | S. cerevisiae deletion strains, locus YLR262C, strain YPT6 (second series), hits give low values 0.983 | S. cerevisiae deletion strains, locus YLR262C, strain YPT6, hits give low values 1.02 | S. cerevisiae deletion strains, locus YLR268W, strain sec22, hits give low values 1.01 | S. cerevisiae deletion strains, locus YLR320W, strain mms22, hits give low values 1.01 | S. cerevisiae deletion strains, locus YLR330W, strain CHS5, hits give low values 0.994 | S. cerevisiae deletion strains, locus YLR342W, strain FKS1 (second series), hits give low values 1 | S. cerevisiae deletion strains, locus YLR342W, strain FKS1, hits give low values 0.98 | S. cerevisiae deletion strains, locus YLR357W, strain rsc2, hits give low values 0.978 | S. cerevisiae deletion strains, locus YLR370C, strain arc18, hits give low values 0.973 | S. cerevisiae deletion strains, locus YLR371W, strain rom2, hits give low values 1 | S. cerevisiae deletion strains, locus YLR384C, strain iki3, hits give low values 0.974 | S. cerevisiae deletion strains, locus YLR418C, strain cdc73, hits give low values 1.02 | S. cerevisiae deletion strains, locus YML016C, strain PPZ1, hits give low values 0.997 | S. cerevisiae deletion strains, locus YML032C, strain rad52, hits give low values 1.01 | S. cerevisiae deletion strains, locus YML120C, strain ndi1, hits give low values 0.956 | S. cerevisiae deletion strains, locus YML124C, strain tub3, hits give low values 1 | S. cerevisiae deletion strains, locus YMR058W, strain fet3, hits give low values 0.968 | S. cerevisiae deletion strains, locus YMR078C, strain ctf18, hits give low values 0.998 | S. cerevisiae deletion strains, locus YMR125W, strain sto1, hits give low values 0.933 | S. cerevisiae deletion strains, locus YMR129W, hits give low values 0.964 | S. cerevisiae deletion strains, locus YMR205C, strain PFK2, hits give low values 0.961 | S. cerevisiae deletion strains, locus YMR223W, strain ubp8, hits give low values 1 | S. cerevisiae deletion strains, locus YMR231W, strain pep5, hits give low values 0.974 | S. cerevisiae deletion strains, locus YMR263W, strain SAP30, hits give low values 1.01 | S. cerevisiae deletion strains, locus YMR307W, strain GAS1, hits give low values 1.03 | S. cerevisiae deletion strains, locus YNL067W, strain RPL9B, hits give low values 0.995 | S. cerevisiae deletion strains, locus YNL071W, strain lat1, hits give low values 0.98 | S. cerevisiae deletion strains, locus YNL128W, strain TEP1, hits give low values 1.01 | S. cerevisiae deletion strains, locus YNL153C, strain GIM3, hits give low values 0.994 | S. cerevisiae deletion strains, locus YNL183C, strain NPR1, hits give low values 0.973 | S. cerevisiae deletion strains, locus YNL209W, strain ssb2, hits give low values 0.963 | S. cerevisiae deletion strains, locus YNL233W, strain BNI4, hits give low values 0.997 | S. cerevisiae deletion strains, locus YNL248C, strain rpa49, hits give low values 0.99 | S. cerevisiae deletion strains, locus YNL250W, strain rad50, hits give low values 0.997 | S. cerevisiae deletion strains, locus YNL271C, strain bni1, hits give low values 0.998 | S. cerevisiae deletion strains, locus YNL298W, strain CLA4, hits give low values 1.01 | S. cerevisiae deletion strains, locus YNL307C, strain MCK1, hits give low values 1.01 | S. cerevisiae deletion strains, locus YNL322C, strain KRE1 (second series), hits give low values 0.951 | S. cerevisiae deletion strains, locus YNL322C, strain KRE1, hits give low values 1 | S. cerevisiae deletion strains, locus YNR049C, strain mso1, hits give low values 0.952 | S. cerevisiae deletion strains, locus YNR052C, strain pop2, hits give low values 0.996 | S. cerevisiae deletion strains, locus YOL006C, strain TOP1, hits give low values 1.06 | S. cerevisiae deletion strains, locus YOL012C, strain htz1 1.04 | S. cerevisiae deletion strains, locus YOL147C, strain pex11, hits give low values 0.997 | S. cerevisiae deletion strains, locus YOR001W, strain rrp6, hits give low values 0.967 | S. cerevisiae deletion strains, locus YOR061W, strain CKA2, hits give low values 0.998 | S. cerevisiae deletion strains, locus YOR069W, strain VPS5, hits give low values 0.989 | S. cerevisiae deletion strains, locus YOR070C, strain gyp1, hits give low values 0.983 | S. cerevisiae deletion strains, locus YOR080W, strain dia2, hits give low values 0.98 | S. cerevisiae deletion strains, locus YOR083W, strain WHI5, hits give low values 0.964 | S. cerevisiae deletion strains, locus YOR106W, strain vam3, hits give low values 0.966 | S. cerevisiae deletion strains, locus YOR136W, strain idh2, hits give low values 1 | S. cerevisiae deletion strains, locus YOR144C, strain elg1, hits give low values 0.999 | S. cerevisiae deletion strains, locus YOR184W, strain ser1, hits give low values 1.01 | S. cerevisiae deletion strains, locus YOR231W, strain MKK1, hits give low values 0.998 | S. cerevisiae deletion strains, locus YOR265W, strain rbl2, hits give low values 0.973 | S. cerevisiae deletion strains, locus YOR270C, strain vph1, hits give low values 0.97 | S. cerevisiae deletion strains, locus YOR290C, strain snf2, hits give low values 0.96 | S. cerevisiae deletion strains, locus YOR316C, strain cot1, hits give low values 1.01 | S. cerevisiae deletion strains, locus YPL051W, strain arl3, hits give low values 0.981 | S. cerevisiae deletion strains, locus YPL055C, strain LGE1, hits give low values 1.02 | S. cerevisiae deletion strains, locus YPL078C, strain atp4, hits give low values 0.961 | S. cerevisiae deletion strains, locus YPL106C, strain sse1, hits give low values 0.971 | S. cerevisiae deletion strains, locus YPL240C, strain hsp82, hits give low values 0.968 | S. cerevisiae deletion strains, locus YPL241C, strain CIN2, hits give low values 0.999 | S. cerevisiae deletion strains, locus YPL256C, strain CLN2, hits give low values 0.987 | S. cerevisiae deletion strains, locus YPR119W, strain clb2, hits give low values 0.99 | S. cerevisiae deletion strains, locus YPR141C, strain kar3, hits give low values 1.01 | S. cerevisiae deletion strains, locus YPR163C, strain tif3, hits give low values 1 | S. cerevisiae deletion strains, locus YPR167C, strain met16, hits give low values 0.996 | S. cerevisiae deletion strains, strain wtn01, hits give low values 1.01 | S. cerevisiae strains, strain wild type, hits give low values 0.997
